Data as given in PubChem BioAssay (EPA / NIEHS).
Results filed as inconclusive are left out. Activity calls are given as the source filed them. The calls were made as follows: active = hit-call score of the fitted dose curve at least 0.9, where 1 is the maximum; inconclusive = response in the unintended direction; inactive = score below 0.9.

Experiment: IUF_NPC2-5_cytotoxicity_72hr: Cytotoxicity Assessment at 72 hours in the Leibniz Research Institute for Environmental Medicine (IUF) Neural Progenitor Cell Migration and Differentiation Assay for Cytotoxicity (NPC2-5) (AID 2284306);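 also: LDH release into supernatant measured by resorufin fluorescence marking membrane damage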
Procedure: IUF_NPC2-5 is a cell-based, multiplexed assay that uses hNPC, a human primary neural progenitor cells, with measurements taken at 72 or 120 hours after chemical dosing in a 96-well plate. Human neural progenitor cells (hNPC) are generated from human fetal brain cortex at gestational week (GW) 16-19. In the neural progenitor cell migration and differentiation assay (NPC2-5), hNPCs grown as spheres are plated on an extracellular matrix and migrate and differentiate out of the sphere core. The processes radial glia migration, neuronal and oligodendrocyte migration as well as neuronal differentiation, neuronal morphology and oligodendrocyte differentiation are studied using automated phase contrast imaging and automated fluorescence imaging in combination with high content image analysis. In parallel, the cell viability is assessed using an alamar blue viability assay and the cytotoxicity using a lactate dehydrogenase dependent membrane integrity assay.IUF_NPC2-5_cytotoxicity_72hr is one of 12 assay components measured from the IUF_NPC2-5 assay. It is designed to measure the cytotoxicity at 72 hr as assessed by membrane integrity related to the LDH dependent reduction of resazurin to resorufin in the supernatant of each well. The cytotoxicity is measured as fluorescence signal (relative fluorescence unit) in a multiplate reader. Data from the IUF_NPC2-5_cytotoxicity_72hr component was analyzed at the endpoint IUF_NPC2-5_cytotoxicity_72hr in the positive analysis fitting direction relative to the dynamic range and baseline of activity. Using a type of viability reporter, gain-of-signal activity can be used to understand cytotoxicity effects.
Culture protocol: After the cell expansion period the cells are cultured for up to four weeks in which they are passaged every week as described in 3.6. Between one to three days after passaging spheres at a size of 0.3 mm are picked for the test method. For the assessment of neural progenitor cell migration and differentiation, the spheres are plated on poly-D-lysine/laminin coated 96-well flat bottom plates in differentiation medium (N2) to initiate migration and differentiation. Thereby one 0.3 mm big sphere is plated in the middle of a well. The differentiation medium consists of DMEM and Ham's F12 at a ratio of 3 to 1 supplemented with 1% N2 and 1% penicillin and streptomycin. Within 5 days NPCs radially migrate out of the sphere core and differentiate into radial glia cells (nestin positive), neurons (TUBB3 positive), oligodendrocytes (O4 positive) and astrocytes (GFAP positive). Cultivation during the test method is performed at 37C and 5% CO2 at a ph of 7.2-7.6.Exposure: 0.3 mm big hNPC are plated in the already prepared test conditions. Exposure starts at day 0 of differentiation and is continued over five days of differentiation until the experiment is terminated. Cells are fed with fresh medium at day 3 of differentiation. Therefore, half of the test condition solution (e.g. solvent control or compound dilution) is replaced by freshly prepared test condition solution.Test Method: Migration distance and cytotoxicity is determined after 72 hours based on brightfield images of each well. The assay is terminated by the assessment of cell viability and cytotoxicity as well as cell fixation after 120 h. Immunocytochemistry is performed for Hoechst positive nuclei, TUBB3 positive neurons and O4 positive oligodendrocytes. On the ICC images, migration after 120 hours, neuronal and oligodendrocyte number, neuronal morphology and neuron/oligodendrocyte specific migration is assessed. immunocytochemical staining (ICC) generates an image for each sphere. The plates are scanned using an automated high content imaging device and all nuclei and their positions are determined automatically based on their intensity and size. Images are imported to the Omnisphero software to run the image analysis that measures the following endpoints. […]
In the case of `CC(C)(C)C(O)(CCc1ccc(Cl)cc1)Cn1cncn1` (stereo not given), the outcome is reported as “inactive”. With `CC(C)COC(=O)c1ccccc1C(=O)OCC(C)C` the outcome was “inactive”. With `CCCCOC(=O)c1ccccc1C(=O)OCc1ccccc1` the outcome was “inactive”. With `O=P(OCCCl)(OCCCl)OCCCl` the outcome was “inactive”. For `CCC[CH2][Sn]([Cl])([CH2]CCC)[CH2]CCC`, the AC50 was 310 nM (active). In the case of `OCCOCCO`, the outcome is reported as “inactive”. In the case of `CNC(=O)Oc1cccc2c1OC(C)(C)C2`, the outcome is reported as “inactive”. In the case of `COP(=S)(OC)SCN1C(=O)c2ccccc2C1=O`, the outcome is reported as “inactive”. With `[O-][Cl+]O` the outcome was “inactive”. For `COC(=O)Nc1nc2ccccc2[nH]1`, the outcome was “inactive”.
